Reference: PMC4552634, “A New Set of Chemical Starting Points with Plasmodium falciparum Transmission-Blocking Potential for Antimalarial Drug Discovery” (PLoS ONE, 2015)
Hit rate of the full screen: of about 13,000 compounds, about 3,200 (25%) showed an effect of 50% or more. This is one part of the list.

The molecules below were run on P. falciparum stage V gametocytes. Details: 48 h, 5 µM; inhibitor.
Parameters: BacTiter-Glo ATP luminescence viability of purified stage V gametocytes in 384-well plates, per cent inhibition versus DMSO

SMILES	% Inhibition [%]
COc1ccc(Nc2nc(N/N=C/c3ccc(O)cc3)nc(Nc3ccc([N+](=O)[O-])cc3)n2)cc1 [TCMDC-124127]	-40.32
CCCC(CC)n1ccc2c3c(N)nc(N)nc3ccc21 (stereo not shown) [TCMDC-137948]	17.27
CN1CCN(c2ccc(-c3cc(-c4ccncc4)c(-c4ccc(Cl)c(O)c4)o3)cc2)CC1 [TCMDC-141308]	9.946
O=S(=O)(Nc1cccc(CCN2CCCCC2CCN2CCCC2)c1)c1cccc2ccccc12 (stereo not shown) [TCMDC-134092]	40.53
COCCNC(=O)c1ccc(OC2CCN(Cc3ccc(F)c(F)c3)CC2)c(Cl)c1 [TCMDC-124653]	4.866
CN(C)Cc1cccc(-c2ccc(NC(=O)c3ccc4c(=O)n(Cc5cnn(C)c5)cnc4c3)cc2)c1 [TCMDC-132370]	-68.25
CCN(CCNC(=O)Cn1c(C)cc2cc([N+](=O)[O-])ccc21)c1cccc(C)c1 [TCMDC-140764]	1.649
CCOCn1c(-c2ccccc2)cc2c3c(N)nc(N)nc3ccc21 [TCMDC-137979]	108.5
CNC(=O)c1cc(NCCCNCc2ccc(Cl)c(C(F)(F)F)c2)nc2ccccc12 [TCMDC-141082]	72.56
COCCNCc1nc(-c2ccc3c(Nc4ccc(F)c(O)c4)ccnc3c2)cs1 [TCMDC-138411]	27.64
COc1ccccc1NC(=O)Nc1cccc(-c2ccc(-c3nc4ccc(C(F)(F)F)cc4[nH]3)cc2)c1 [TCMDC-133203]	-14.42
Cc1cccc2[nH]c(-c3cccc(-c4cccc(NC(=O)c5ccncc5)c4)c3)nc12 [TCMDC-136965]	-36.15
O=C1OC2(CN1CC1CCN(Cc3ccc(O)c(Cl)c3)CC1)c1ccccc1-c1ccccc12 [TCMDC-136071]	20.11
NCC1CCCN1Cc1cccc(-c2ccc(-c3nc4ccc(C(F)(F)F)cc4[nH]3)cc2)c1 (stereo not shown) [TCMDC-132996]	21.42
Cc1[nH]c(/C=C2\C(=O)Nc3ccc(S(=O)(=O)Cc4c(Cl)cccc4Cl)cc32)c(C)c1C(=O)N1CCC[C@@H]1CN1CCCC1 [TCMDC-125885]	103.4
Cc1ccccc1C1CCN(C2CCC(NC(=O)c3cc4cc(Cl)ccc4o3)CC2)CC1 (stereo not drawn) [TCMDC-134102]	-69.82
CCn1c(-c2nonc2N)nc2c(-c3cccc(NC(=O)Nc4cccc(C(F)(F)F)c4)c3)ncc(OCCCN)c21 [TCMDC-136178]	94.17
O=C(NCCN1CCCc2ccccc21)C1CCN(c2nc(-c3ccc(Cl)cc3)no2)CC1 [TCMDC-125165]	5.616
NCCC(=O)Nc1ccc(-c2cnc3[nH]cc(-c4ccc(C(=O)O)cc4)c3c2)cn1 [TCMDC-136494]	31.68
